A selection: hits, their analogues and other compounds. The true share with any hit is near 32%.
CYP2C19 inhib = blocks human cytochrome P450 2C19; CYP2C19 Supersomes, luciferin-H EGE luminescence, 30 min; inhibition, % at 5 µM; actives 21% (n = 96,000); AID 778;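 active = CYP2C19 inhibition above a set limit at 5 µM in the primary screen, cut at about 50% in these data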
Target sequence (P33261 whole entry, looked up): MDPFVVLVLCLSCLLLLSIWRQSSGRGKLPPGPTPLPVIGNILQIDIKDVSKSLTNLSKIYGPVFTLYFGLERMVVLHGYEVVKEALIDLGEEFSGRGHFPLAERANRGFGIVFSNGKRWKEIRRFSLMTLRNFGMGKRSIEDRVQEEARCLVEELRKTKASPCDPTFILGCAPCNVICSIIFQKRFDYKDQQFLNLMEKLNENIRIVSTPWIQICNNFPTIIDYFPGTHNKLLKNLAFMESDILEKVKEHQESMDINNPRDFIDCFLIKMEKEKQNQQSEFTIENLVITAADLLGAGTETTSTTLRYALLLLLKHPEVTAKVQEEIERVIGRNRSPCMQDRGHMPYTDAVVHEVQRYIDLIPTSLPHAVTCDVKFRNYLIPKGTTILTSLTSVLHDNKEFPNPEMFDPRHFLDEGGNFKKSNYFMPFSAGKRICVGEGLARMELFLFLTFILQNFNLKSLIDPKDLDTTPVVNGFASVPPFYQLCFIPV
CYP2C9 act = activators of human CYP2C9; AID 1024; activation factor at 5 µM; actives 1.4% (n = 96,000); P11712; recombinant CYP2C9, luciferin-H conversion, luminescence; hits give high values; factor 1 = untreated enzyme, 0 = blocked;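 active = activation factor of 2 or more for CYP2C9 at a 5 µM dose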
PostGolgi ctrl = inhibits growth of the yeast control strain. actives 5% (n = 98,000). inhibition, % at 10 µM. efflux-deficient yeast background strain, growth absorbance A615, 16 h
CYP2C9 inhib = inhibitors of human CYP2C9 | P11712 | CYP2C9 Supersomes, luciferin-H conversion, luminescence | inhibition, % at 5 µM | actives 20% (n = 96,000) | AID 777;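 active = blocking of liver enzyme CYP2C9 beyond about 50% at 5 µM, limit read from the data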
PostGolgi yeast = growth inhibition of a yeast mutant, post-Golgi transport screen. actives 0.9% (n = 98,000). inhibition, % at 10 µM. AID 739. post-Golgi transport phenotypic cell assay;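 also: yeast cells grown in 1536-well plates; yeast grown about 18 h at 30C before absorbance read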
CYP2C19 activ = increases human CYP2C19 enzyme activity. P33261. recombinant CYP2C19, luciferin-H EGE luminescence; hits give high values; 0 = fully inhibited enzyme, 1 = untreated enzyme. activation factor at 5 µM. 96,000 tested, under 10 active. AID 1025;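 active = activation factor of at least 2 at 5 µM in the primary screen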
Numbers stand for hits; . = inactive; / = not tested or not shown. Rule as the data show it, unless noted: active = inhibition above about 30%; inactive = the rest.

SMILES | CYP2C19 inhib | CYP2C9 act | PostGolgi ctrl | CYP2C9 inhib | PostGolgi yeast | CYP2C19 activ
Cc1[nH]nc(SCC(=O)N2CCC(C)CC2)c1[N+](=O)[O-] | . | . | . | . | . | .
O=C(c1ccco1)N1CCN(/C(=N/S(=O)(=O)c2cccs2)c2ccccc2Cl)CC1 | . | . | . | . | . | .
O=C1C2(CCC13COC(c1ccc(O)cc1)OC3)COC(c1ccc(O)cc1)OC2 (configuration not stated) | . | . | . | . | . | .
Cn1nnnc1SCCNS(=O)(=O)c1ccccc1 | 78 | . | . | . | . | .
CCCCc1nc(SCC(=O)Nc2cc(C)on2)n[nH]1 | 53 | . | . | 61 | . | .
OC(c1ccccc1)C1CN(Cc2ccccc2)CCC1(O)c1ccccc1 (configuration not stated) | 67 | . | . | . | . | .
CC(C)CNC(=O)C1C2C=CC(C2)C1C(=O)O (configuration not stated) | . | . | . | . | . | .
COc1ccc(C(=O)c2ccccc2Cl)cc1 | 81 | 2.5 | . | . | . | .
Cc1cc(C)n(-c2nc3c(c(=O)n(C)c(=O)n3C)n2C)n1 | . | . | . | . | . | .
CCOC(=O)CC(=O)CSc1nc(-c2cccnc2)cc(C)c1C#N | . | . | . | 81.1 | . | .
COc1ccc(NC(=O)CN2CCCCC2)cc1 | 76.6 | . | . | . | . | .
CCC(=O)N1CCN(c2cc(C)ccc2C)CC1 | 52 | . | . | . | . | .
CCOC(=O)c1oc2nc(C(C)C)c3c(c2c1N)CCC3 | . | . | . | . | . | .
CCOC(=O)c1[nH]c(C)c(C(=O)NCc2cccnc2)c1C | . | . | . | . | . | .
c1ccc(-c2nc(-c3ccco3)cs2)nc1 | . | . | . | . | . | .
CCCn1c(CN2CCN(C(=O)c3ccco3)CC2)nc2c1c(=O)n(C)c(=O)n2C | . | . | 35 | . | . | .
CCN(CC)CCN1C(=O)C(=O)/C(=C(/O)c2ccncc2)C1c1ccccc1F (configuration not stated) | . | . | . | . | . | .
COc1ccc(CC(=O)c2cc(OC)c(OC)cc2CC(=O)O)cc1OC | . | . | . | . | . | .
O=C(Nc1ccc(N2CCOCC2)c(Cl)c1)c1ccco1 | . | . | . | . | . | .
OCCN1CCN(c2ncnc3ccc(Br)cc23)CC1 | . | . | . | . | . | .
CN(C)c1nc(N)nc(-c2ccco2)n1 | . | . | . | . | . | .
CCOC(=O)Cc1csc(NC(=O)CSc2nnnn2-c2ccc(CC)cc2)n1 | 87.6 | . | . | 77.1 | . | .
Cc1cc(NC(=O)COc2cccc(Oc3ccccc3)c2)no1 | . | . | 31 | . | . | .
Cc1ccc(N(CC(=O)Nc2ccc(C)cn2)S(=O)(=O)c2c(C)nn(C)c2C)cc1 | 76 | . | . | 84 | . | .
Cc1c(C(N)=O)sc(N)c1C(=O)OC(C)C | . | . | . | . | . | .
SMILES | CYP2C19 inhib | CYP2C9 act | PostGolgi ctrl | CYP2C9 inhib | PostGolgi yeast | CYP2C19 activ
O=c1/c(=C/c2ccccn2)sc2nc3ccccc3n12 | 71 | . | . | 54 | . | .
COc1ccc(C(C)=O)cc1CN1C(=O)C(C)N(c2ccc(C)cc2)C1=O (configuration not stated) | 81.8 | . | . | 84.4 | . | .
CCn1c(C(=O)NCCCN2CCc3ccccc3C2)cc2sccc21 | 64 | . | . | . | . | .
Cc1ccc(C2C3CSCC=C3C(C#N)=C(N)C2(C#N)C#N)cc1 (configuration not stated) | . | . | . | 81.4 | . | .
Clc1ccc(-c2nc(NCCN3CCOCC3)c3ccccc3n2)cc1 | . | . | . | 50 | . | .
Cc1ccc(SCCNC(=O)c2ccccc2C)cc1 | 90 | . | . | 89 | . | .
Cc1ccc(-c2nc3cnccn3c2Nc2ccc3c(c2)OCO3)o1 | 97 | . | . | 82 | . | .
CCOC(=O)c1c(NC(N)=O)sc(C)c1C | . | . | . | 52 | . | .
CCN(CC)S(=O)(=O)c1cc([N+](=O)[O-])ccc1NNC(=O)Nc1ccc(Cl)c(Cl)c1 | . | . | . | 74 | . | .
CCOC(=O)c1cnc(SCc2cccc(C)c2)nc1N | . | . | . | . | . | .
COc1ccc(C2C(C(=O)NCc3ccco3)CCC(=O)N2c2ccc(OC)cc2)cc1 (configuration not stated) | . | . | . | . | . | .
CC1CCCCN1C(=O)Cn1cc(/C=C2/C(=O)Nc3ccccc32)c2ccccc21 (configuration not stated) | . | . | 76.6 | 57.8 | 60.8 | .
COc1ccc(S(=O)(=O)Nc2nnc(C(C)C)s2)cc1 | . | . | . | . | . | .
O=C(CSC1=NCCS1)Nc1ccccc1F | 79.1 | . | . | . | . | .
O=C(Nc1ccc2c(c1)OCO2)C1CCCCN1S(=O)(=O)c1ccc(F)cc1 (configuration not stated) | 100 | . | . | 63 | . | .
CC1(C)Cc2c(C#N)c(OCC(=O)c3ccccc3)nc(-c3ccoc3)c2CO1 | . | . | . | . | . | .
C=CCn1c(SCC(=O)Nc2c(C)n(C)n(-c3ccccc3)c2=O)nc2scc(-c3ccccc3)c2c1=O | . | . | . | 83.2 | . | .
O=S(=O)(O)c1nnc2sc3ccccc3n12 | . | . | . | . | . | .
Cc1ccccc1-c1nc(CS(=O)(=O)CC(=O)Nc2cc(F)ccc2F)c(C)o1 | . | . | 92 | . | . | .
Cc1cc(C)n(-c2nc3ccccc3nc2N2CCCC2)n1 | . | . | . | . | . | .
CN(Cc1ccccc1)c1nc(N)c([N+](=O)[O-])c(Nc2cccc(F)c2)n1 | . | . | . | 79 | . | .
Cc1ccc(SCc2ccc(C(=O)NCc3ccncc3)cc2)cc1 | 83 | . | . | 99 | . | .
COc1ccc(Br)cc1/C=N/NC(=O)c1ccc(COc2ccc3c(c2)CCC3)o1 | . | . | . | . | . | .
CCOC(=O)c1c(CC(C)C)csc1NC(=O)C(C)C | . | . | . | . | . | .
COc1ccc(S(=O)(=O)Nc2ccccc2C)cc1 | 99.5 | . | . | 51.0 | . | .
SMILES | CYP2C19 inhib | CYP2C9 act | PostGolgi ctrl | CYP2C9 inhib | PostGolgi yeast | CYP2C19 activ
COc1ccc(N2C(=O)CCC(C(=O)N3CCOCC3)C2c2ccc(F)cc2)cc1 (configuration not stated) | . | . | . | . | . | .
COc1ccc(C(=O)c2ccc(OC)c(N)c2)cc1N | . | 2.6 | . | . | . | .
CCc1cc2cc3c(cc2nc1SCC(=O)N1CCN(C(=O)c2ccco2)CC1)OCO3 | . | . | . | . | . | .
O=C(OCc1ccc2c(c1)OCO2)c1ccc(S(=O)(=O)N2CCCC2)cc1 | 83 | . | . | 97 | . | .
Cc1ccccc1OCc1nc(-c2ccc(NC(=O)c3ccco3)cc2)no1 | / | / | . | / | . | /
CCN(CC)C(=O)C(=O)c1cccn1-c1cccc(-n2cccc2C(=O)C(=O)N(CC)CC)c1C#N | . | . | . | . | . | .
O=C(NCCN1C(=O)C2C3C=CC(C3)C2C1=O)N1CCCCC1 (configuration not stated) | . | . | . | . | . | .
Fc1ccc(NC(=S)N2CCCc3ccccc32)cc1 | . | . | . | . | . | .

Screens: PubChem, several laboratories
